Measurements from PubChem BioAssay (NCI).
This is part of a sample that, as a whole, favours compounds with a hit. Of some 83,000 tested, about 20% had one in any assay.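 For each line, cells grew in 96-well plates with the test compound present at a single concentration for 48 hours.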 Values without a mark were called inactive. The source made the active and inactive calls. The calls were made as follows: active = growth percent below 10; inactive = the rest.

Tests used:
Experiment in all cases: NCI-60 one-dose screen, 48 h (100 = growth as untreated, 0 = no growth, -100 = all killed)
Settings in all cases: 10 µM unless noted
DU-145 prostate = test system: DU-145 prostate
K-562 leukemia = test system: K-562 leukemia
MALME-3M melanoma = test system: MALME-3M melanoma
MDA-MB-231 breast = test system: MDA-MB-231 breast
RXF 393 renal = test system: RXF 393 renal
SF-268 CNS = test system: SF-268 CNS
SF-295 CNS = test system: SF-295 CNS
SF-539 CNS = test system: SF-539 CNS
UACC-257 melanoma = test system: UACC-257 melanoma
M14 melanoma = test system: M14 melanoma
HCT-15 colon = test system: HCT-15 colon
HT29 colon = test system: HT29 colon
SNB-19 CNS = test system: SNB-19 CNS
U251 CNS = test system: U251 CNS
PC-3 prostate = test system: PC-3 prostate
SK-MEL-5 melanoma = test system: SK-MEL-5 melanoma
UACC-62 melanoma = test system: UACC-62 melanoma
LOX IMVI melanoma = test system: LOX IMVI melanoma
SK-MEL-28 melanoma = test system: SK-MEL-28 melanoma

| SMILES | growth (DU-145 prostate) | growth (K-562 leukemia) | growth (MALME-3M melanoma) | growth (MDA-MB-231 breast) | growth (RXF 393 renal) | growth (SF-268 CNS) | growth (SF-295 CNS) | growth (SF-539 CNS) | growth (UACC-257 melanoma) | growth (M14 melanoma) | growth (HCT-15 colon) | growth (HT29 colon) | growth (SNB-19 CNS) | growth (U251 CNS) | growth (PC-3 prostate) | growth (SK-MEL-5 melanoma) | growth (UACC-62 melanoma) | growth (LOX IMVI melanoma) | growth (SK-MEL-28 melanoma) |
| --- | --- | --- | --- | --- | --- | --- | --- | --- | --- | --- | --- | --- | --- | --- | --- | --- | --- | --- | --- |
| CCCCCCCCCCCCNC(=O)[C@H]1CSC(c2cc(Br)cs2)N1 (some centres undefined) | -48.2% (active) | -47.2% (active) | 13.1% | -77.9% (active) | -60% (active) | -72.4% (active) | 36% | -66.3% (active) | -22.3% (active) | -83.5% (active) | 3.37% (active) | 0.836% (active) | 74.5% | -52.6% (active) | -35% (active) | 53.4% | -84.5% (active) | -86.4% (active) | -82% (active) |
| C=C1CCC2C(C)(CO)C(O)CCC2(C)C1C/C=C1/C(=O)OCC1Oc1ccccc1C (centres undefined) | 82.8% | 30.6% | 109% | 109% | 109% | 102% | 97.6% | 81.1% | 83.5% | 67.1% | 55.9% | 42.8% | 83.4% | 88.4% | 86.3% | 93.6% | 77.3% | 2.56% (active) | 98% |
| C/C=C/C1=CN2C(=O)c3cc(OC4OC(C)C(NC)C(C)(O)C4O)c(C)cc3N=C[C@@H]2C1 (some centres undefined) | -18.6% (active) | 5.83% (active) | -43% (active) | 15.7% | -44.9% (active) | -28.8% (active) | -23.1% (active) | -44.9% (active) | -1.62% (active) | -60.5% (active) | 4.13% (active) | 5.72% (active) | 14.7% | 9.48% (active) | 7.19% (active) | -51.3% (active) | -80.4% (active) | -11.2% (active) | -24.2% (active) |
| C=C1CCC2C3(C)COC(C)(C)OC3CCC2(C)C1C/C=C1/C(=O)OCC1Oc1ccccc1OC (centres undefined) | 78.9% | 21.7% | 112% | 103% | 93.3% | 99.7% | 101% | 83% | 85.3% | 72.3% | 43% | 56.4% | 88.7% | 100% | 90.5% | 95.4% | 80.4% | -3.97% (active) | 101% |
| CCN1CCN(CC(=O)N2c3cccc4cccc(c34)N(C(=O)CN3CCN(CC)CC3)C2c2cn(-c3ccccc3)nc2-c2cccc([N+](=O)[O-])c2)CC1 | 28.3% | -52.9% (active) | -91.3% (active) | -66.1% (active) | 3.79% (active) | 16.6% | -50.3% (active) | -89.2% (active) | -83.1% (active) | -81.6% (active) | -45.5% (active) | -41.5% (active) | 8% (active) | -82.1% (active) | 21.6% | -92.5% (active) | -82.4% (active) | -82.1% (active) | -87.6% (active) |
| O=C(Nc1ccc2c(c1)OCO2)C(=O)c1c[nH]c2cc(F)ccc12 | 34.5% | 26.4% | 73% | 25.6% | 75.4% | 47.6% | 24.2% | 56.1% | 64.4% | 29.9% | 57.2% | 62% | 85.1% | 58.4% | 63.8% | 58% | 22% | 8.88% (active) | 30.7% |
| O=C1/C(=C/c2ccc([N+](=O)[O-])cc2)CN(C(=O)CCN2CCC(=NO)CC2)C/C1=C\c1ccc([N+](=O)[O-])cc1 | -8.07% (active) | 7.03% (active) | -20.3% (active) | -69.1% (active) | -76.5% (active) | -22.4% (active) | -28.6% (active) | -42.8% (active) | -4.87% (active) | -33.4% (active) | -68.4% (active) | -49.7% (active) | -41.6% (active) | -56.8% (active) | -34.6% (active) | -50.5% (active) | -52.2% (active) | -83.3% (active) | -30.6% (active) |
| COc1ccc(-c2c(N)n[nH]c2-c2cc(OC)c(OC)c(OC)c2)cc1 | 11% | 19.3% | 39.3% | 28% | -1.72% (active) | 34.9% | 12.8% | 1.66% (active) | 59.2% | 5.82% (active) | 24.6% | 4.25% (active) | 35.9% | 23.5% | 40.9% | 0.844% (active) | 25.7% | 43.2% | 50.4% |
| Cc1cc(N/N=C/c2nc(-c3ccccc3)oc2C)c2cc(Cl)ccc2n1 | -31.3% (active) | -29.3% (active) | -88.9% (active) | -95.1% (active) | -88.3% (active) | -60.3% (active) | -85% (active) | 8.72% (active) | 106% | -87.4% (active) | -83.3% (active) | -78.1% (active) | -31.2% (active) | -76.9% (active) | -61.1% (active) | 20.4% | 86.3% | -76.8% (active) | -96.4% (active) |
| O=C(Nc1ccncc1)C(=O)c1cn(S(=O)(=O)c2ccc(Oc3ccccc3)cc2)c2ccccc12 | 96.8% | 81.5% | 84.9% | 68.9% | 110% | 109% | 60% | 96.5% | 103% | 102% | 88.6% | 101% | 98.6% | 94% | 85.7% | 98.2% | 79.1% | 91.3% | 110% |
| S=c1[nH]nc(-c2cc3ccc2CCc2ccc(cc2)CC3)n1C1CC1 | 108% | 97.9% | 97% | 99.5% | 105% | 103% | 93.8% | 98% | 105% | 97.8% | 96.6% | 95.7% | 95.5% | 97.4% | 95.8% | 95.7% | 80.2% | 95% | 102% |
| CN(C)c1oc(C2OC2c2ccccc2)nc1C#N (centres undefined) | 107% | 106% | 95.9% | 87.3% | 86.7% | 95.7% | 98.8% | 104% | 83% | 104% | 106% | 92.9% | 83.2% | 94% | 101% | 102% | 76.1% | 99.3% | 87.8% |
| Brc1ccc(-c2[nH]ncc2-c2c[nH]c3ccccc23)cc1 | 108% | 88.4% | 90.6% | 67.7% | 103% | 89% | 96.2% | 93.3% | 91.6% | 89.7% | 94.9% | 109% | 97% | 93.9% | 77.4% | 100% | 91.7% | 89.7% | 107% |
| Cc1ccc(-c2csc(NC(=O)CCCCl)n2)cc1 | 99.9% | 74.6% | 94% | 95.8% | 105% | 85.8% | 83.5% | 96.3% | 103% | 103% | 95.1% | 93.9% | 86.5% | 95.4% | 95.4% | 93.9% | 88.6% | 98.3% | 107% |
| CC(C)(C)n1cc(-c2ccnc(NCCCNS(=O)(=O)c3ccc(Cl)cc3)c2)c(-c2cccc(O)c2)n1 | 13.1% | -23.3% (active) | -44.5% (active) | -24.4% (active) | -12% (active) | 20.7% | -45% (active) | -26.1% (active) | -39.3% (active) | -23.2% (active) | -65.3% (active) | -49.3% (active) | 24.6% | -43.7% (active) | -0.444% (active) | -87.8% (active) | -2.46% (active) | -88.4% (active) | -67.1% (active) |
| c1cc(C2=N[C@@H]3c4ccccc4C[C@@H]3O2)nc(C2=N[C@@H]3c4ccccc4C[C@@H]3O2)c1 | 104% | 102% | 103% | 105% | 105% | 97.1% | 86.9% | 97% | 107% | 99.4% | 94.7% | 105% | 97.7% | 101% | 98.3% | 102% | 102% | 97% | 108% |
